In all, about 330,000 compounds went through this assay and about 4,100 (1.2%) were called active. About 2% were inconclusive and are not listed. The list comes from a sample in which actives are over-represented; it also holds similar structures and randomly drawn compounds. Values without a mark were called inactive. Rule for the calls: active = max response of -50% or lower; inconclusive = between -30% and -50%; inactive = -30% or higher.
% is set by controls: 0 for no effect and ±100 for the full control effect.

For this experiment, the target named is Phosphatidylinositol 5-phosphate 4-kinase type-2 alpha (Homo sapiens) (UniProt P48426). As to the kind of experiment: qHTS for Inhibitors of phosphatidylinositol 5-phosphate 4-kinase (PI5P4K). Note: value at the top dose of about 77 µM. The settings on record: PI5P4Kalpha enzyme, ADP-Glo luminescence, 60 min; stronger effect = lower value. An excerpt: In addition to finding PI5P, we discovered the type II phosphatidylinositol 5-phosphate 4-kinase (PI5P4K) family (alpha, beta, gamma isoforms) that catalyze the conversion of PI5P to PI(4,5)P2. Alternatively, PI(4,5)P2 can also be synthesized through phosphatidylinositol-4-phosphate (PI4P) by the type I phosphatidylinositol 4-phosphate 5-kinases (PI4P5K). These PI5P4K enzymes therefore represent one way by which cells can regulate endogenous PI5P levels and play important roles in insulin signaling and in stress responses.
Chain of Phosphatidylinositol 5-phosphate 4-kinase type-2 alpha (Homo sapiens) (P48426 whole entry, looked up, canonical isoform): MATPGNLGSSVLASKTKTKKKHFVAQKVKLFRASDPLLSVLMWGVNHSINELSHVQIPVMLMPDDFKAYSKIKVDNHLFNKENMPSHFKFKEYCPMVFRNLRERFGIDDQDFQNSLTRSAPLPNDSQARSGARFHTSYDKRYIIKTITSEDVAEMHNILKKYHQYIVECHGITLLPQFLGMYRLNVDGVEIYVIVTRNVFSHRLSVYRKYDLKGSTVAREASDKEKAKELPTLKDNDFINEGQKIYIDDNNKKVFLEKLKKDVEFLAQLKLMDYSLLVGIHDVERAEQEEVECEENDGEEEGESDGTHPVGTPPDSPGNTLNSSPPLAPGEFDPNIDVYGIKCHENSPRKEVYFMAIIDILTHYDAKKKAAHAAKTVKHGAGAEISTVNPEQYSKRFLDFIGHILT
This proposal aims to identify and optimize specific modulators of human PI5P4K, phosphatidylinositol-5-phosphate 4-kinase (Type II PIPK), a family of kinases that regulate AKT signaling and tumor cell growth. In this project we aim to identify inhibitors of human PI5P4K using a quantitative high-throughput screening approach against the MLSMR containing ~400,000 small molecules.
NIH Chemical Genomics Center [NCGC]
NIH Molecular Libraries Probe Centers Network [MLPCN]
Assay Submitter (PI): Atsuo Sasaki, Beth Israel Deaconess Medical Center
2 microL of PI5P4Kalpha/substrate buffer (columns 1-2, 5-48) are dispensed into Greiner white solid bottom 1536-well assay plates; column 3 receives only PI5P4Kalpha buffer as 0x substrate controls; column 4 receives only substrate buffer as 0x PI5P4Kalpha controls. Final assay buffer consists of 0.038 M HEPES pH 7.4, 0.28 mM EGTA, 0.1% CHAPS, and 5% DMSO (final concentration). Compounds are then transferred via Kalypsys pin tool equipped with 1536-pin array (10 nL slotted pins, V&P Scientific, San Diego, CA). Following addition of compound, 1 microL of ATP (5 microM final concentration, all columns) is added to initiate the reaction. ATP is diluted in an assay buffer consisting of 0.02 M HEPES pH 7.4, 60 mM MgCl2, 15 microM ATP, and 0.1% CHAPS. The plates are then incubated at room temperature for 60 minutes. ADP-Glo reagent 1 is added (2 microL) and plates incubated for 45 minutes, before ADP-Glo reagent 2 (4 microL) is added and plates incubated for 30 minutes. They are then transferred to a ViewLux high-throughput CCD imager (PerkinElmer) wherein single end-point measurements of luminescence are acquired using a clear filter.
As for `COc1ccc(OCc2n[nH]c(=S)n2N)cc1`, the max response was -58.2% (active).
With `Cc1ccc(S(=O)(=O)N2CCC(=O)N([C@H](COCc3ccccc3)C(C)C)CC2)cc1`, the max response was -1.43%.
As for `CN1CCN(/N=C/c2ccc(-c3ccc([N+](=O)[O-])cc3)o2)CC1`, the figure is -0.908%; as for `CCCc1[nH]nc2c1C(c1ccc(OC)c(Cn3nc(C)c(Br)c3C)c1)C(C#N)=C(N)O2` (stereo not drawn), -0.298%.
As for `CCc1c(C)[nH]c(=S)c(C#N)c1C`, the max response is -67.1% (active).
As for `COc1ccc(CNC(=O)C2CCN(C(=O)c3ccccc3)CC2)cc1`, the figure is 6.89%.
As for `CCc1nc2c(OCCc3cccc(OC)c3)cccn2c1N(C)C(=O)c1ccc(C)cc1`, the figure is 2.18%; as for `COc1cccc(C(=O)Nc2nc3ccc(S(C)(=O)=O)cc3s2)c1`, -58.6% (active); as for `COC(=O)[C@]12CCCCC=C1N(Cc1ccc3c(c1)OCO3)C(=O)[C@H](CC(=O)NCc1cccs1)C2`, 1.05%.
Under `C#CCOCCOCCOCCNc1nc(N2CCN(C(=O)CCCCCCCCCCNC(=O)[C@H]([C@@H](C)CC)n3cc(CCCCN=C(N)N)nn3)CC2)nc(N2CCN(C(=O)CCCCCCCCCCNC(=O)[C@H](CO)n3cc(CCCSC)nn3)CC2)n1` stands -95.3% (active).
For `O=C(N/N=C/c1ccco1)c1csc2c1CCCC2`, the max response was -21.6%.
As for `O=C(Cc1cccs1)Nc1nnc(SCc2ccc(F)cc2)s1`, the figure is 6.84%; as for `CCOC(=O)C1(C)CCCN(C(=O)c2ccc(F)c(Cl)c2)C1` (stereo not drawn), -14.5%.
With `O=C1C=C(NS(=O)(=O)c2ccccc2)C(=O)c2ccccc21`, the max response is 1.96%.
In the case of `CCc1nc2ccc(C(=O)NC3CCN(Cc4ccccc4)CC3)cn2c1N(CC)CCOC`, the max response is -1.84%.
Under `CC1(C)Cc2ccccc2-c2[nH]c(=S)[nH]c(=O)c21` stands -19.7%.
With `NC(=O)c1c(NC(=O)CSc2nnc(-c3ccco3)n2N)sc2c1CCCC2`, the max response is -79.7% (active).
As for `Nc1c(N(Cc2ccco2)C(=O)c2cccc(F)c2)c(=O)[nH]c(=O)n1Cc1ccccc1`, the figure is -14.9%.
For the molecule `CC(=O)C1=CCC(c2ccccc2)N(S(=O)(=O)c2ccc(C)cc2)C1` (stereo not drawn), the max response was -0.133%.
For `CC(C)CNC(=O)C1(C)CCCN1C(=O)CSc1ccccc1` (stereo not drawn), the max response is -2.54%.
`COC(=O)[C@@]12C[C@@H](CC(=O)NCCCCc3ccccc3)C(=O)N(Cc3ccccc3)C1=CCC(C)(C)C2`: the max response is 14.2%.
For the molecule `COc1ccc(-c2cc(=O)c3c(O)cc(O[C@@H]4O[C@H](CO[C@@H]5O[C@@H](C)[C@H](O)[C@@H](O)[C@H]5O)[C@@H](O)[C@H](O)[C@H]4O)cc3o2)cc1O`, the max response is 0.0751%.
Under `COc1cc(OC)c(C(=O)NNC(=O)c2ccc(NS(=O)(=O)c3cccs3)cc2)cc1OC` stands -9.62%.
Under `CCN(CC)CCNC(=O)c1ccc(NC(=O)c2cc(-c3ccncc3)nc3ccccc23)cc1` stands -5.2%.
With `COc1cccc(/C=N/NC(=O)c2[nH]nc3c2CCc2ccccc2-3)c1O`, the max response is -53% (active).
As for `O=C1CCCC(O)=C1N=Nc1ccc2ncsc2c1`, the max response is -66.1% (active).
Under `COc1ccccc1Cc1c(-c2ccc(Cl)cc2)nc2ccc(Cl)cn12` stands -3.05%; under `CC1(C(=O)NS(=O)(=O)c2ccc(C#N)cc2)CCN1C(=O)CC1CCCC1` (stereo not drawn), 0.461%.
With `CN(C(=O)c1ccccn1)c1nnc(-c2ccccn2)s1`, the max response was 3.64%.
With `O=C(CCCN1C(=O)/C(=C/c2ccccc2)SC1=S)Nc1ccc(O)cc1`, the max response was 0.839%.
As for `CCOc1ccc(NC(=O)c2ccc(NC(=O)COC(=O)c3ccc(NC(=O)CC#N)cc3)cc2)cc1`, the figure is -67.8% (active).
As for `CCOC(=O)[C@]12CCCC=C1N(Cc1ccc(Cl)cc1Cl)C(=O)[C@H](CC(=O)N1CCCCC1)C2`, the figure is 12%; as for `CC1(C(=O)NCc2ccc3c(c2)OCO3)CCN1C(=O)Cc1cccc2ccccc12` (stereo not drawn), 1.27%; as for `COc1cccc(-c2cc3nc(NCc4ccccc4OC)n(C)c(=O)c3s2)c1`, 21.3%.
Under `Nc1ccccc1SC(C[N+](=O)[O-])c1ccccc1` (stereo not drawn) stands -75.7% (active); under `Nc1ncnc2c1ncn2[C@@H]1O[C@H](C(=O)NS(=O)(=O)c2c(Cl)nc3sccn23)[C@@H](O)[C@H]1O`, -5.36%.
`CC1(C(=O)Nc2ccc3c(c2)OCCO3)CCN1C(=O)Cc1cc(F)ccc1F` (stereo not drawn): the max response is 2.77%.
Under `CCc1nc2c(OCc3ccc(C(=O)OC)cc3)cccn2c1N(C)C(=O)C(C)C` stands -5.01%.
As for `O=c1[nH]n(-c2ccc([N+](=O)[O-])cc2)c(=O)c2ccccc12`, the figure is -53.6% (active).
As for `OC(c1ccccc1)(c1ccccc1)C1CCN(CCCOc2ccccc2)CC1`, the figure is -3.47%.
For the molecule `C/C(=N\NC(=O)c1ccc2ccccc2c1)c1cccnc1`, the max response is -3.12%.
As for `O=C1/C(=C/c2ccc(F)cc2)SC(=S)N1NS(=O)(=O)c1ccccc1`, the figure is -65.3% (active); as for `COCCNC(=O)C1CCCN(Cc2ccccc2Cl)CC1` (stereo not drawn), 0.686%; as for `CN(Cc1cn(Cc2ccc(C(F)(F)F)cc2)nn1)C1CN(Cc2cn(Cc3ccc(C(F)(F)F)cc3)nn2)S(=O)(=O)C1` (stereo not drawn), 11.5%.
Under `N#Cc1c(-c2ccc(Cl)cc2)c2c([nH]c1=S)CCCC2` stands -61.4% (active).
As for `O=C(c1ccccc1)c1ccc(C(=O)N2CCN(c3ccccc3)CC2)cc1`, the figure is 6.71%; as for `Cc1nc(C(F)(F)F)ccc1C(=O)N1CCC1(C)C(=O)NS(=O)(=O)c1ccc(F)cc1F` (stereo not drawn), -1.9%; as for `COc1ccc(C(C)(NC(C)=O)c2nc(-c3ccc(S(C)(=O)=O)cc3)cs2)cc1` (stereo not drawn), -2.22%.
For the molecule `CCCCNC(=O)CN1C(=O)NC(Cc2ccccc2)(Cc2ccccc2)C1=O`, the max response was 0.277%.
For the molecule `O=C1NN(c2ccccc2)C(=O)/C1=C/c1ccc(-c2cccc(C(=O)O)c2)o1`, the max response is -59.1% (active).
`COc1cc(/C=N/O)cc(Br)c1OCc1cccc(Cl)c1`: the max response is 39.6%.
In the case of `Cc1[nH]c2ccccc2c1C(=O)c1cc([C@H](NC(=O)OC(C)(C)C)C(C)C)sc1N`, the max response was 2.87%.
As for `Cn1c(=O)[nH]c(=O)c2c1[nH]c(=S)n2Cc1ccccc1`, the figure is -85.5% (active).
As for `CC(=O)c1cc(-c2ccccc2)[nH]c1N1CCCC1`, the figure is -3.68%.
As for `CC1(C(=O)NCc2ccc(F)c(F)c2)Cc2c(-c3ccc4c(c3)OCO4)ccnc2O1` (stereo not drawn), the figure is 0.999%; as for `C=CCOc1cccc(C2C(C(=O)c3ccc(C)o3)=C(O)C(=O)N2CCN2CCOCC2)c1` (stereo not drawn), 2.35%; as for `CCN(CCN(C)C)C(=O)c1ccc2nc(C)c(N(C)C(=O)CCc3ccccc3)n2c1`, 10.1%.
Turning to `Cc1ccc(/C=N/NC(=O)c2cc3ccccc3cc2O)o1`, the max response is -60.2% (active).
As for `CC(=O)N1Cc2cc(C(=O)NCc3cccc(F)c3)nc(-c3cccc(C4=CCCCC4)c3)c2[C@H]1CCO`, the figure is 12.2%.
As for `COc1ccc(-c2cc3ccc(OCc4nn[nH]n4)cc3oc2=O)cc1`, the figure is -28.7%; as for `O=C(c1ccc(Cl)s1)N(Cc1nnc(-c2ccccc2Cl)o1)C1CC1`, 3.41%; as for `O=C(N/N=C/c1ccc(Cl)cc1)c1nc2ccc([N+](=O)[O-])cc2c(=O)[nH]1`, -60.4% (active).
For the molecule `COc1ccc(C(O)c2nc(-c3ccc4c(c3)OCO4)cs2)cc1` (stereo not drawn), the max response is -1.53%.
With `COc1cccc(CNS(=O)(=O)c2ccc3c(c2)CC(C)N3C(C)=O)c1` (stereo not drawn), the max response is -2.98%.
As for `N#Cc1ccc(/C=C2\CCn3c2nc2cc(C(=O)O)ccc2c3=O)cc1`, the max response is -10.5%.
Under `C=CCSc1nc2c(c(=O)[nH]c(=O)n2C)n1Cc1ccccc1` stands 7.13%.
On to `COCOc1cccc(CN2CCC(C)(Oc3ccc(SC)cc3)C2)c1` (stereo not drawn), for which the max response was 9.73%.
As for `COCCCNC(=O)c1ccc(-c2c(C)noc2C)c2ccoc12`, the figure is -2.64%; as for `CCOC(=O)C1=CC[C@@H](c2ccccc2)N(S(=O)(=O)c2ccc(C)cc2)[C@H]1c1ccc(CC)cc1`, 6.84%; as for `CCOc1ccc(-n2c(O)c(/C=N/Nc3nnc(C)c(=O)[nH]3)c3ccccc3c2=O)cc1`, -64% (active).
For the molecule `Cc1nc(C(F)(F)F)ccc1C(=O)N1CCC1(C)C(=O)NS(=O)(=O)c1ccccc1Cl` (stereo not drawn), the max response is -2.74%.
As for `COc1ccc(CNc2nc3c(c(=O)[nH]c(=O)n3C)n2Cc2ccccc2)cc1`, the figure is 6.3%; as for `COc1cccc2c1C(=O)c1c(O)c3c(c(O)c1C2=O)CC(O)(C(C)=NNC(=O)c1ccc(Cl)c(Cl)c1)CC3OC1CC(N)C(O)C(C)O1` (stereo not drawn), -61.1% (active).
For the molecule `CC1(C)OC(=O)C2=C(C[C@@H](C3CCCC3)O[C@@H]2c2ccc(Cl)cc2)O1`, the max response is 3.13%.
As for `Cc1ccc(NC2(C#N)C(=O)Nc3ccccc32)cc1` (stereo not drawn), the figure is -2.41%; as for `Cc1ccc(N=Cc2c(O)cc(C)oc2=O)c(C)c1`, -7.86%.
Under `COc1ccc(OCCCC(=O)Nc2nnc(C3CCCO3)s2)cc1` (stereo not drawn) stands -53% (active); under `CC(C)CCNC(=O)c1[nH]c(C(F)(F)F)nc1-c1ccccc1`, -8.89%; under `COc1ccccc1-c1cc(NC(C)=O)c2ncc(-c3ccc(F)cc3)n2c1`, -5.85%.
As for `COC(=O)/C=C\C(=O)Nc1cccc([N+](=O)[O-])c1`, the figure is -26.6%; as for `CN1CCN(C(=O)c2ccc(-c3cc4nc(NCc5cccnc5)n(C)c(=O)c4s3)cc2)CC1`, 2.18%.
Regarding `CCOc1ccc(-n2c(O)c(/C=N/Nc3nc(C)cc(C)n3)c3ccccc3c2=O)cc1`, the max response is 3.69%.
As for `O=C1c2ccccc2C(c2nc3ccccc3[nH]2)N1c1ccccc1` (stereo not drawn), the figure is -0.58%; as for `CN1OC[C@@H]2CN(C(=O)c3cccc4ccccc34)[C@H](c3ccc(N4CCCCC4)cc3)C[C@@H]21`, -0.774%.
As for `FC(F)(F)C1CCCN(c2nsc3ccccc23)C1` (stereo not drawn), the figure is -91.2% (active); as for `CC(C)(C)C1CCC(=O)N2CCC[C@]2(c2ccccc2)C1` (stereo partly drawn), -0.325%.
Consider `O=C(NCc1cccc(C(F)(F)F)c1)c1ccc2sc(COCCO)nc2c1`, for which the max response was -7.68%.
As for `O=c1c2ccccc2oc2nc(C3CCCCC3)n(Cc3ccco3)c(=O)c12`, the figure is 0.643%.

The record behind these values is PubChem BioAssay AID652105 (National Center for Advancing Translational Sciences (NCATS), 2013).
